From PubChem BioAssay (NCI) come the findings set out here.

Some test systems named below: SR leukemia; RPMI-8226 leukemia; OVCAR-8 ovarian; OVCAR-5 ovarian; OVCAR-4 ovarian; SK-OV-3 ovarian; IGROV1 ovarian; OVCAR-3 ovarian; HS 578T breast; NCI/ADR-RES ovarian; T-47D breast; BT-549 breast; MDA-MB-435 melanoma; SW-620 colon; MCF7 breast; HCT-116 colon; HCC-2998 colon; KM12 colon.
Test in all cases: NCI-60 one-dose screen, 48 h (100 = growth as untreated, 0 = no growth, -100 = all killed)
Conditions in all cases: 10 µM unless noted

Molecules are shown by their SMILES. About 83,000 compounds went through this panel and 20% of them were active in at least one assay; those are over-represented in the sample as a whole.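 Cell lines were cultured in 96-well plates, exposed to a single compound concentration, and assessed for percent growth 48 hours later.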 A number with no mark means an inactive call. The source made the active and inactive calls. Rule for the calls: active = growth percent below 10; inactive = the rest.

Regarding `COc1cc2c(c(OC)c1OC)C(=O)N[C@@H]1[C@@H](O)[C@@H](O)[C@H](O)C[C@@H]21`, the growth was 95.6% with SR leukemia; 102% in the assay on RPMI-8226 leukemia; 97.3% with OVCAR-8 ovarian; 106% in the assay on OVCAR-5 ovarian; 107% with OVCAR-4 ovarian; 99.9% in the assay with SK-OV-3 ovarian. Further, the growth was 111% in the assay with IGROV1 ovarian; 112% in the assay on OVCAR-3 ovarian; 108% in the assay on HS 578T breast; 108% in the assay on NCI/ADR-RES ovarian; 100% with T-47D breast; 110% with BT-549 breast. Also, the growth in the assay on MDA-MB-435 melanoma was 110%; with SW-620 colon, 109%; in the assay with MCF7 breast, 96.1%; in the assay with HCT-116 colon it was 98.9%; with HCC-2998 colon, 101%; with KM12 colon, 108%.

Regarding `Cn1cc(-c2nn3cc(-c4ccccc4)nc3s2)c2ccccc21`, the growth was 13.2% in the assay with SR leukemia; 91.2% in the assay with RPMI-8226 leukemia; 89.4% in the assay with OVCAR-8 ovarian; 70.5% in the assay on OVCAR-5 ovarian; 63.6% in the assay with OVCAR-4 ovarian; 68.7% in the assay on SK-OV-3 ovarian. In addition, the growth was 52.1% in the assay with IGROV1 ovarian; 72.7% in the assay with OVCAR-3 ovarian; 62.3% in the assay with HS 578T breast; 70.5% with NCI/ADR-RES ovarian; 59.6% in the assay with T-47D breast; 78.1% in the assay on BT-549 breast. The growth in the assay with MDA-MB-435 melanoma was -1.83% (active); with SW-620 colon it was 43.7%; in the assay with MCF7 breast it was 55.6%; in the assay with HCT-116 colon it was 69.3%; in the assay on HCC-2998 colon, 86%; in the assay with KM12 colon, 41.6%.

In the case of `O=C(c1ccc(F)c(Cl)c1)N1c2ccccc2Sc2ccccc21`, the growth with SR leukemia was 34%; with RPMI-8226 leukemia it was 52.6%; with OVCAR-8 ovarian, 89.9%; in the assay on OVCAR-5 ovarian, 87.3%; with OVCAR-4 ovarian it was 80.1%; in the assay on SK-OV-3 ovarian it was 89.2%. In addition, the growth with IGROV1 ovarian was 71.2%; in the assay on OVCAR-3 ovarian, 63.2%; in the assay on HS 578T breast, 79.3%; with NCI/ADR-RES ovarian it was 39.8%; in the assay with T-47D breast, 61%; in the assay on BT-549 breast, 57.6%. Also, the growth in the assay on MDA-MB-435 melanoma was 8.14% (active); with SW-620 colon, 33.9%; with MCF7 breast it was 51.2%; in the assay with HCT-116 colon it was 31.4%; in the assay with HCC-2998 colon, 62.3%; in the assay on KM12 colon, 39.6%.

In the case of `C=C(CN1CC=CCC1)[C@@H]1CC[C@]2(CO)CC[C@]3(C)[C@H](CC[C@@H]4[C@@]5(C)CC[C@H](O)C(C)(C)[C@@H]5CC[C@]43C)[C@@H]12`, the growth is 76.9% in the assay with SR leukemia; 88% in the assay on RPMI-8226 leukemia; 101% in the assay on OVCAR-8 ovarian; 109% with OVCAR-5 ovarian; 92.8% in the assay on OVCAR-4 ovarian; 107% in the assay with SK-OV-3 ovarian. Besides, the growth is 107% in the assay with IGROV1 ovarian; 102% in the assay with OVCAR-3 ovarian; 95.3% with HS 578T breast; 90.1% in the assay with NCI/ADR-RES ovarian; 87.6% with T-47D breast; 105% in the assay on BT-549 breast. In addition, the growth was 105% with MDA-MB-435 melanoma; 106% in the assay with SW-620 colon; 88.7% in the assay on MCF7 breast; 94.4% in the assay on HCT-116 colon; 116% in the assay with HCC-2998 colon; 107% in the assay with KM12 colon.

For the compound `O=C(Cn1nnc2ccccc21)N/N=C/c1ccccc1F`, the growth was 96.8% in the assay on SR leukemia; 101% in the assay on RPMI-8226 leukemia; 95.2% with OVCAR-8 ovarian; 108% in the assay on OVCAR-5 ovarian; 110% with OVCAR-4 ovarian; 98.2% with SK-OV-3 ovarian. For the same compound, the growth in the assay with IGROV1 ovarian was 109%; in the assay with OVCAR-3 ovarian, 108%; in the assay on HS 578T breast, 81.2%; in the assay on NCI/ADR-RES ovarian, 109%; in the assay with T-47D breast, 92%; in the assay with BT-549 breast, 101%. In addition, the growth is 102% with MDA-MB-435 melanoma; 96.7% in the assay on SW-620 colon; 89.9% in the assay with MCF7 breast; 101% with HCT-116 colon; 115% in the assay with HCC-2998 colon; 91.9% in the assay with KM12 colon.

Take `COc1cccc(OC)c1Oc1c(-c2nc3ccccc3s2)c(C)nn1-c1ccccc1`: the growth with SR leukemia was 6.99% (active); in the assay with RPMI-8226 leukemia, 57.6%; in the assay with OVCAR-8 ovarian, 72.2%; with OVCAR-5 ovarian it was 73.8%; with OVCAR-4 ovarian, 63.4%; with SK-OV-3 ovarian it was 75.3%. Also, the growth in the assay on IGROV1 ovarian was 46.5%; in the assay on OVCAR-3 ovarian it was 89.6%; with HS 578T breast, 78.3%; with NCI/ADR-RES ovarian, 64.7%; with T-47D breast, 42.1%; in the assay with BT-549 breast, 36.3%. The growth in the assay with MDA-MB-435 melanoma was 88.1%; in the assay on SW-620 colon it was 88%; in the assay on MCF7 breast, 82.1%; in the assay on HCT-116 colon, 53.8%; in the assay with HCC-2998 colon it was 81.9%; in the assay on KM12 colon, 59.7%.

For `Cc1nn(-c2ccccc2)c(/N=C/N(C)C)c1/C=C/C(=O)c1ccc(Cl)cc1`, the growth with SR leukemia is 23.4%; in the assay on RPMI-8226 leukemia, 6.91% (active); in the assay with OVCAR-8 ovarian, 101%; in the assay with OVCAR-5 ovarian it was 81.7%; in the assay with OVCAR-4 ovarian it was 98.3%; with SK-OV-3 ovarian it was 111%. In addition, the growth in the assay with IGROV1 ovarian is 81.2%; with OVCAR-3 ovarian, 103%; with HS 578T breast, 92.2%; with NCI/ADR-RES ovarian, 86.9%; in the assay with T-47D breast, 101%; in the assay on BT-549 breast it was 87.3%. Further, the growth with MDA-MB-435 melanoma was 98.4%; in the assay with SW-620 colon, 93.3%; in the assay with MCF7 breast it was 85.9%; in the assay on HCT-116 colon, 74.7%; with HCC-2998 colon, 101%; in the assay with KM12 colon, 101%.

For the compound `C#CCOc1cccc(-c2ncc3cc(NC(=O)CCl)ccc3n2)c1`, the growth in the assay with SR leukemia was -28.2% (active); in the assay with RPMI-8226 leukemia, -24.9% (active); in the assay with OVCAR-8 ovarian it was 6.25% (active); in the assay on OVCAR-5 ovarian, -58.8% (active); in the assay on OVCAR-4 ovarian, -28.2% (active); in the assay on SK-OV-3 ovarian, 76.8%. In addition, the growth is -52.7% (active) in the assay with IGROV1 ovarian; -51.2% (active) with OVCAR-3 ovarian; 31.7% with HS 578T breast; 7.12% (active) in the assay with NCI/ADR-RES ovarian; -26.7% (active) in the assay on T-47D breast; -49.3% (active) with BT-549 breast. In addition, the growth in the assay on MDA-MB-435 melanoma was 2.74% (active); in the assay on SW-620 colon, -58.3% (active); in the assay with MCF7 breast, -21.6% (active); in the assay with HCT-116 colon, -26.9% (active); with HCC-2998 colon, -7.49% (active); with KM12 colon it was 14.2%.

As for `CC(C)CSc1oc(-c2ccccc2)nc1S(=O)(=O)c1ccccc1`, the growth in the assay with SR leukemia is 91.7%; with RPMI-8226 leukemia it was 85.9%; in the assay on OVCAR-8 ovarian it was 94.7%; in the assay with OVCAR-5 ovarian, 110%; in the assay on OVCAR-4 ovarian, 86.6%; in the assay on SK-OV-3 ovarian, 87%. The growth in the assay with IGROV1 ovarian is 94.5%; in the assay on OVCAR-3 ovarian, 97.2%; in the assay with HS 578T breast, 96.6%; in the assay with NCI/ADR-RES ovarian it was 82.2%; in the assay with T-47D breast it was 62.4%; in the assay with BT-549 breast it was 102%. The growth in the assay on MDA-MB-435 melanoma was 105%; in the assay on SW-620 colon, 97.2%; in the assay on MCF7 breast, 92.3%; in the assay on HCT-116 colon, 81.9%; in the assay with HCC-2998 colon, 100%; with KM12 colon, 96%.
